Reference: PubChem BioAssay (EPA / NIEHS)
Inconclusive results are not listed. The source made the active and inactive calls. The calls were made as follows, unless noted: active = hit-call score of the fitted dose curve at least 0.9, where 1 is the maximum; inactive = score below 0.9.

Assays:
[1] = biological target: X-box-binding protein 1 (Homo sapiens) (UniProt P17861); experiment: ATG_Xbp1_CIS: Attagene CIS-FACTORIAL HepG2 Assay for human X-box Binding Protein 1 (XBP1) (AID 2282972); settings: HepG2 XBP1 cis-element reporter, Attagene multiplex; actives raise or lower the signal
X-box-binding protein 1 (Homo sapiens), sequence (P17861 whole entry, looked up, the tested form may be a part): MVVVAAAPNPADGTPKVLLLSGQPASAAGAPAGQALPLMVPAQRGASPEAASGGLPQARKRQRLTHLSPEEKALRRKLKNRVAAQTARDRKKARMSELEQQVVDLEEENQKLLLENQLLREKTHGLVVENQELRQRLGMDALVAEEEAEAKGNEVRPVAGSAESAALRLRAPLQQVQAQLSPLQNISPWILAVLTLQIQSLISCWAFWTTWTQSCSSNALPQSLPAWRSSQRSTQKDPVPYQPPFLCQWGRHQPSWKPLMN
Outline: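 Read-out: fluorescent reporter mRNA fragments resolved by capillary electrophoresis after RT-PCR. Human HepG2 liver cells carried transfected cis-promoter reporter units and were exposed to chemicals for 24 hours. Gain or loss of signal fitted relative to DMSO baseline.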

[2] = ATG_GAL4_TRANS: Attagene TRANS-FACTORIAL HepG2 Assay for GAL4 (Internal Marker) (AID 2282976; active = hit-call score of the fitted dose curve at least 0.9, where 1 is the maximum); settings: HepG2 Attagene TRANS GAL4 internal marker reporter
Outline: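 Background-control readout: GAL4-UAS reporter transcript in transiently transfected HepG2 cells after 24 h compound exposure. Measured by RT-PCR, 6-FAM primer extension, HpaI digest and capillary electrophoresis; gain-of-signal fit versus DMSO.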

[3] = biological target: Bile acid receptor (Homo sapiens) (UniProt Q96RI1); experiment: ATG_FXR_TRANS: Attagene TRANS-FACTORIAL HepG2 Assay for Farnesoid X Receptor (FXR) (AID 2282979; active = hit-call score of the fitted dose curve at least 0.9, where 1 is the maximum;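 also: hits raise reporter mRNA above DMSO so AC50 marks FXR activation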); settings: HepG2 Attagene TRANS FXR-GAL4 reporter transcription
Bile acid receptor (Homo sapiens), sequence (Q96RI1 whole entry, looked up, the tested form may be a part): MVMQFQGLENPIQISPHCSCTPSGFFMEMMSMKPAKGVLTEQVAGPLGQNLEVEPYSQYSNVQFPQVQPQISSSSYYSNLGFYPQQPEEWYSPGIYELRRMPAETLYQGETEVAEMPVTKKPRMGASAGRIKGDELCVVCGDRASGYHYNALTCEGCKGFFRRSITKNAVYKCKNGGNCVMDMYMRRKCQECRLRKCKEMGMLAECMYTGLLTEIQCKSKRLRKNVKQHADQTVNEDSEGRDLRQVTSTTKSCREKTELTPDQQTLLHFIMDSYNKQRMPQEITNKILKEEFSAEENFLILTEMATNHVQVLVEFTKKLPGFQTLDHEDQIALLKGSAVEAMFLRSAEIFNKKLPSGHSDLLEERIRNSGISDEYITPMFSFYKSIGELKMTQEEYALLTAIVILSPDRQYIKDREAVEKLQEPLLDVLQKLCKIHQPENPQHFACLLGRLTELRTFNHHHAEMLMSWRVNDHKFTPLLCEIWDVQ
Outline: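 HepG2 cells were transiently transfected with GAL4-UAS reporters driven by chimeric NR-Gal4 proteins and dosed for 24 h. Reporter mRNA was quantified by RT-PCR, fluorescent labelling, HpaI digestion and capillary electrophoresis, with gain of signal scored versus DMSO.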

[4] = biological target: Oxysterols receptor LXR-alpha (Homo sapiens) (UniProt Q13133); experiment: ATG_LXRa_TRANS: Attagene TRANS-FACTORIAL HepG2 Assay for human Liver X Receptor alpha (LXRa) (AID 2282980; active = hit-call score of the fitted dose curve at least 0.9, where 1 is the maximum); settings: HepG2 Attagene TRANS reporter, LXRa transactivation
Oxysterols receptor LXR-alpha (Homo sapiens), sequence (Q13133 whole entry, looked up, the tested form may be a part): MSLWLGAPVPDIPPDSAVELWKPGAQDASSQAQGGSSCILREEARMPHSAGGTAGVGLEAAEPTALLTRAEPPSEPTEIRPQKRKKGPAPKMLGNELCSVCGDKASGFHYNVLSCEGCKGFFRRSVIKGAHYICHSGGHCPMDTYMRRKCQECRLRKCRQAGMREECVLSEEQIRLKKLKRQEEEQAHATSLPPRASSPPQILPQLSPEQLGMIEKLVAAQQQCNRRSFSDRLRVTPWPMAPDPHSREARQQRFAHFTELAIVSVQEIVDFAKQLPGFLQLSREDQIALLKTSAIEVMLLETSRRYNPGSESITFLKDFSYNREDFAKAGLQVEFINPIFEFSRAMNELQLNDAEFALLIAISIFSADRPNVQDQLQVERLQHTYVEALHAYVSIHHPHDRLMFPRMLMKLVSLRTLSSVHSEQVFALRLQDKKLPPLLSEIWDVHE
Outline: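 HepG2 cells transiently transfected with GAL4-UAS reporter units for chimeric NR-Gal4 proteins, exposed to chemicals for 24 h. Reporter mRNA quantified by RT-PCR and capillary electrophoresis; gain of signal fitted relative to DMSO.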

[5] = biological target: Hepatocyte nuclear factor 4-alpha (Homo sapiens) (UniProt P41235); experiment: ATG_HNF4a_TRANS: Attagene TRANS-FACTORIAL HepG2 Assay for human Hepatocyte Nuclear Factor 4 alpha (HNF4a) (AID 2282982; active = hit-call score of the fitted dose curve at least 0.9, where 1 is the maximum); settings: HepG2 HNF4a transactivation reporter, mRNA readout
Hepatocyte nuclear factor 4-alpha (Homo sapiens), sequence (P41235 whole entry, looked up): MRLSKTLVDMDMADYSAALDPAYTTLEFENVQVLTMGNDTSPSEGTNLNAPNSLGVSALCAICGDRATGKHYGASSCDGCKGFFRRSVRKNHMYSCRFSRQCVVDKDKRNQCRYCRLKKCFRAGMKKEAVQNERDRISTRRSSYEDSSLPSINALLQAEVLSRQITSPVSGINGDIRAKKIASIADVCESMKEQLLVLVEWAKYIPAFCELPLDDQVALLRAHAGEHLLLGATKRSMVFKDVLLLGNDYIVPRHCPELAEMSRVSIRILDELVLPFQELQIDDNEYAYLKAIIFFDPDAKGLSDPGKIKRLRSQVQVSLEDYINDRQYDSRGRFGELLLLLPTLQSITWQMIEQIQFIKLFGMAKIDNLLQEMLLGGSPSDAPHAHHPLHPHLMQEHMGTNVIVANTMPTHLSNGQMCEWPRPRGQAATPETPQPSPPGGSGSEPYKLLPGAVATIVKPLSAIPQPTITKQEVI
Outline: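 Transient MRTU transfection of HepG2, 24 h dosing. Readout: reporter mRNA via RT-PCR + capillary electrophoresis, fluorescence; activity fit upward relative to DMSO control.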

[6] = ATG_M_06_TRANS: Attagene TRANS-FACTORIAL HepG2 Assay for M06 Transcription Factor (Internal Marker) (AID 2282983; active = hit-call score of the fitted dose curve at least 0.9, where 1 is the maximum;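 also: reporter transcript level by RT-PCR then capillary electrophoresis fluorescence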); settings: HepG2 Attagene TRANS M06 internal marker reporter
Outline: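 mRNA levels of a reporter transcript, quantified as FAM fluorescence on capillary electrophoresis, served as readout. HepG2 cells expressing exogenous GAL4-chimera reporter constructs were exposed for 24 h. Gain of signal over DMSO was evaluated.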

[7] = biological target: Nuclear receptor subfamily 4 group A member 2 (Homo sapiens) (UniProt P43354); experiment: ATG_NURR1_TRANS: Attagene TRANS-FACTORIAL HepG2 Assay for human Nuclear Receptor Related Protein 1 (NURR1) (AID 2282985; active = hit-call score of the fitted dose curve at least 0.9, where 1 is the maximum); settings: HepG2 Attagene TRANS reporter, mRNA readout
Nuclear receptor subfamily 4 group A member 2 (Homo sapiens), sequence (P43354 whole entry, looked up, the tested form may be a part): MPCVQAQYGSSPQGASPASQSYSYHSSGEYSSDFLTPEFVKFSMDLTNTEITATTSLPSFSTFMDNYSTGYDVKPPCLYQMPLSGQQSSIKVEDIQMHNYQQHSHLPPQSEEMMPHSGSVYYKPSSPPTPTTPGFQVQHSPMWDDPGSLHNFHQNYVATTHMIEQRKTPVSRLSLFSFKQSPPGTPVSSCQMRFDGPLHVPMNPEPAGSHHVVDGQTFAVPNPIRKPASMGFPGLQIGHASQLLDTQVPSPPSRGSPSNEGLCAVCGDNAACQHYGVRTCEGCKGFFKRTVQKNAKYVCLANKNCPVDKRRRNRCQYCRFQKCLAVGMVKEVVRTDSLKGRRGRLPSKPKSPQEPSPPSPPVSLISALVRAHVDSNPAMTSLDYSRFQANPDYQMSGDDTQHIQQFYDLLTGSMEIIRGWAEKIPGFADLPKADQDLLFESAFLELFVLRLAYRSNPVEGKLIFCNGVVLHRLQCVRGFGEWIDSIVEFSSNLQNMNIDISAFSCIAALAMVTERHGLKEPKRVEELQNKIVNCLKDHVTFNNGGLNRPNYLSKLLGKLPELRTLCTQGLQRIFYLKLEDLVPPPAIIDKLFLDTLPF
Outline: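 Read-out: reporter mRNA induction by RT-PCR plus capillary electrophoresis with fluorescence detection, after 24 h dosing of transfected HepG2 cells. Exogenous NR-Gal4 chimera activity drives GAL4-UAS reporter; activity fitted upward versus DMSO.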

[8] = biological target: Transcriptional activator Myb (Homo sapiens) (UniProt P10242); experiment: ATG_Myb_CIS: Attagene CIS-FACTORIAL HepG2 Assay for human Myeloblastosis (Myb) Proto-Oncogene Transcription Factor (AID 2282986); settings: HepG2 Attagene CIS-FACTORIAL Myb reporter transcription; actives raise or lower the signal
Outline: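 Steps: transfect HepG2 with cis-regulated reporter units; dose with chemical for 24 h; isolate RNA, reverse-transcribe, PCR-amplify and FAM-label reporter sequences; digest with HpaI; resolve by capillary electrophoresis. Activity fitted in both directions relative to DMSO.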

[9] = biological target: Nuclear respiratory factor 1 (Homo sapiens) (UniProt Q16656); experiment: ATG_NRF1_CIS: Attagene CIS-FACTORIAL HepG2 Assay for human Nuclear Respiratory Factor 1 (NRF1) Orphan Gene (AID 2282987); settings: HepG2 NRF1 cis-element reporter, Attagene multiplex; actives raise or lower the signal
Nuclear respiratory factor 1 (Homo sapiens), sequence (Q16656 whole entry, looked up, the tested form may be a part): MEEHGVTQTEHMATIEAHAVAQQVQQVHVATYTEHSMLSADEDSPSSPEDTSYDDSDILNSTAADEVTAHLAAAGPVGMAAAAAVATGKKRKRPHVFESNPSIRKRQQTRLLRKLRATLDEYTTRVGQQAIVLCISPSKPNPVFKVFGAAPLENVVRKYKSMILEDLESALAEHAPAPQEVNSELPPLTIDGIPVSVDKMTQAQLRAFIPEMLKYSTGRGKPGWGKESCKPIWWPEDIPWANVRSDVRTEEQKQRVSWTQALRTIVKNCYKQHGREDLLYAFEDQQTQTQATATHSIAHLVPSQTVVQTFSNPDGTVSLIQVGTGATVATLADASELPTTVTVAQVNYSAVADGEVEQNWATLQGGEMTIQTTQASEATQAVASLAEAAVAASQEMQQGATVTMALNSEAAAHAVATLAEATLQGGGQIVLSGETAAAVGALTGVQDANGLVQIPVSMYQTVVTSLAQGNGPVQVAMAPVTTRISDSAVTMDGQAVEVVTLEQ
Outline: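 Fluorescence intensity of labelled reporter cDNA fragments, resolved by capillary electrophoresis, served as readout for NRF1 cis-element activity. Transiently transfected HepG2 cells were dosed for 24 hours; activity in either direction was fitted against DMSO negative control.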

[10] = biological target: Myc proto-oncogene protein (Homo sapiens) (UniProt P01106); experiment: ATG_Myc_CIS: Attagene CIS-FACTORIAL HepG2 Assay for human Myelocytomatosis (Myc) Proto-Oncogene Transcription Factor (AID 2282990); settings: HepG2, Attagene cis-reporter transcription factor activity; actives raise or lower the signal
Myc proto-oncogene protein (Homo sapiens), sequence (P01106 whole entry, looked up, the tested form may be a part): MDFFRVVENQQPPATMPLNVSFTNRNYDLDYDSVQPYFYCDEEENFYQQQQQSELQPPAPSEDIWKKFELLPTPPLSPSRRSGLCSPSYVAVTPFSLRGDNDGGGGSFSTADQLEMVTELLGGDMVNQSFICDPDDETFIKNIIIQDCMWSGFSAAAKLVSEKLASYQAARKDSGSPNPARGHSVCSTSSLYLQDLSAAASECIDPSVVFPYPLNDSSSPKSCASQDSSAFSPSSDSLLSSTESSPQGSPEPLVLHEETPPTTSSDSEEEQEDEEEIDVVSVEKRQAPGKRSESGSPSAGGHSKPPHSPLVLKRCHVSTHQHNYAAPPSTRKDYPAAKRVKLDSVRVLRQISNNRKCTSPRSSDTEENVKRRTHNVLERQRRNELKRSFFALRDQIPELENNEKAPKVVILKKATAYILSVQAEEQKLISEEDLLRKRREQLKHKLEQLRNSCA
Outline: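 Fluorescence intensity of reporter-specific cDNA fragments, separated by capillary electrophoresis, gives the signal. Transfected HepG2 cells carrying cis-promoter reporter constructs are incubated with compound for 24 h; DMSO serves as baseline.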

[11] = ATG_NF_kB_CIS: Attagene CIS-FACTORIAL HepG2 Assay for human Nuclear Factor Kappa B (NF-kB) (AID 2282991); settings: HepG2 Attagene cis-factorial NF-kB reporter mRNA; actives raise or lower the signal
Outline: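 Endogenous transcription factor activity in HepG2 was captured via cis-regulated reporter constructs; after 24 h dosing, reporter mRNA was reverse-transcribed, amplified, fluorescently labelled and sized by capillary electrophoresis, with activity fitted bidirectionally relative to DMSO.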

[12] = ATG_NRF2_ARE_CIS: Attagene CIS-FACTORIAL HepG2 Assay for human Nuclear Factor Erythroid 2 Related Factor 2 (NFR2) response to Antioxidant Response Elements (ARE) (AID 2282992); settings: HepG2 Attagene ARE/NRF2 reporter, transcription factor activity; actives raise or lower the signal;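 as to AC50: reporter mRNA level measured by RT-PCR and capillary electrophoresis fluorescence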
Outline: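 Readout: reporter mRNA quantified by RT-PCR plus FAM-labelled primer extension, HpaI digestion and capillary electrophoresis, 24 h after dosing transfected HepG2 cells. Gain or loss of signal is fitted bidirectionally against DMSO baseline.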

[13] = biological target: Glucocorticoid receptor (Homo sapiens) (UniProt P04150); experiment: ATG_GR_TRANS: Attagene TRANS-FACTORIAL HepG2 Assay for human Glucocorticoid Receptor (GR) (AID 2282978; active = hit-call score of the fitted dose curve at least 0.9, where 1 is the maximum;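 also: activators score as hits since higher reporter transcript over DMSO is fitted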); settings: HepG2 Attagene TRANS GR reporter, mRNA transcription
Glucocorticoid receptor (Homo sapiens), sequence (P04150 whole entry, looked up, the tested form may be a part): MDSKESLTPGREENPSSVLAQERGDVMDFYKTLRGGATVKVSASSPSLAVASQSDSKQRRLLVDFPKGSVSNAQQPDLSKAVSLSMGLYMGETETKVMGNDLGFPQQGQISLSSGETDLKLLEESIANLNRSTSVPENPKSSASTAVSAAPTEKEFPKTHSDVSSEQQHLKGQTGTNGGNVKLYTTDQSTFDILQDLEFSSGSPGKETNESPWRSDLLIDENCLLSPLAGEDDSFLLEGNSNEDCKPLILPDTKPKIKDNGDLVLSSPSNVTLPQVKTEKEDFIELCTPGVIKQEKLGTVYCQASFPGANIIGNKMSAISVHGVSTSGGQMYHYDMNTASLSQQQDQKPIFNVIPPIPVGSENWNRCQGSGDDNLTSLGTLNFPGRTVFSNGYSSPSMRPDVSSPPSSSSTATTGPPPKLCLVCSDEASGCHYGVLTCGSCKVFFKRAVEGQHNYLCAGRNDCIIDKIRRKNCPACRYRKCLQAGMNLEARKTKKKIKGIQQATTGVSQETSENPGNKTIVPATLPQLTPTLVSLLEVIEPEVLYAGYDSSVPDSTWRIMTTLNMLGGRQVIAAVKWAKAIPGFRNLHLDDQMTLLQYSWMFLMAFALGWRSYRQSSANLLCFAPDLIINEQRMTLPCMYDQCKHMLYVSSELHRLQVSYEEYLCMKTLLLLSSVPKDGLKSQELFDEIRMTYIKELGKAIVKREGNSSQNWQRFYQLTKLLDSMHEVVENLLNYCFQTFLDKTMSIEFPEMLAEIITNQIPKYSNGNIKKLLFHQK
Outline: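 In this trans-factorial format, exogenous NR-GAL4 chimeric proteins in transfected HepG2 cells regulate GAL4-UAS reporter transcription. After 24 h treatment, reporter mRNA induction relative to DMSO is read by RT-PCR and capillary electrophoresis.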

[14] = biological target: Oxysterols receptor LXR-beta (Homo sapiens) (UniProt P55055); experiment: ATG_LXRb_TRANS: Attagene TRANS-FACTORIAL HepG2 Assay for human Liver X Receptor beta (LXRb) (AID 2282981; active = hit-call score of the fitted dose curve at least 0.9, where 1 is the maximum); settings: HepG2 Attagene TRANS GAL4-LXRb reporter, mRNA
Oxysterols receptor LXR-beta (Homo sapiens), sequence (P55055 whole entry, looked up, the tested form may be a part): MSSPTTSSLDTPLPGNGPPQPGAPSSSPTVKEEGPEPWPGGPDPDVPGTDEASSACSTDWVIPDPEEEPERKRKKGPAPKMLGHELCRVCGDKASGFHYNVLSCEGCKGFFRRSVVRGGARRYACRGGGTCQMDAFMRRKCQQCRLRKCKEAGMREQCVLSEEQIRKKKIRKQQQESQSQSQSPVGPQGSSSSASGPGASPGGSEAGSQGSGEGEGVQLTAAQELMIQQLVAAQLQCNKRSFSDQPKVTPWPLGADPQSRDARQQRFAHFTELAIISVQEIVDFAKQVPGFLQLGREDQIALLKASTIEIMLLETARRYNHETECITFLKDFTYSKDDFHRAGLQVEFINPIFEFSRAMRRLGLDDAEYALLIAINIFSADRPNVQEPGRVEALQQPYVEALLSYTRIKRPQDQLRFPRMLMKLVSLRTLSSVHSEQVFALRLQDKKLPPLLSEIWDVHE
Outline: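 Readout: fluorescent reporter mRNA fragments resolved by capillary electrophoresis after RT-PCR. System: transiently transfected human HepG2, exogenous LXRb-Gal4 chimera driving GAL4-UAS reporter, 24 h dosing. Activity fitted upward against DMSO baseline.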

[15] = ATG_NFI_CIS: Attagene CIS-FACTORIAL HepG2 Assay for human Nuclear Factor I (NFI) (AID 2282989); settings: HepG2 cis-regulatory reporter, NFI response element transcription; actives raise or lower the signal
Outline: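 Cells: human liver HepG2, transiently transfected with promoter-regulated reporter transcription units. Exposure 24 h. Detection: fluorescent RT-PCR products separated by capillary electrophoresis, normalised to DMSO negative control.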

[16] = biological target: Estrogen-related receptor gamma (Homo sapiens) (UniProt P62508); experiment: ATG_ERRg_TRANS: Attagene TRANS-FACTORIAL HepG2 Assay for human Estrogen-Related Receptor gamma (ERRg) (AID 2282977; active = hit-call score of the fitted dose curve at least 0.9, where 1 is the maximum;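 also: hits increase reporter signal over DMSO so potencies reflect activators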); settings: HepG2 Attagene TRANS reporter, ERRg transactivation
Estrogen-related receptor gamma (Homo sapiens), sequence (P62508 whole entry, looked up, the tested form may be a part): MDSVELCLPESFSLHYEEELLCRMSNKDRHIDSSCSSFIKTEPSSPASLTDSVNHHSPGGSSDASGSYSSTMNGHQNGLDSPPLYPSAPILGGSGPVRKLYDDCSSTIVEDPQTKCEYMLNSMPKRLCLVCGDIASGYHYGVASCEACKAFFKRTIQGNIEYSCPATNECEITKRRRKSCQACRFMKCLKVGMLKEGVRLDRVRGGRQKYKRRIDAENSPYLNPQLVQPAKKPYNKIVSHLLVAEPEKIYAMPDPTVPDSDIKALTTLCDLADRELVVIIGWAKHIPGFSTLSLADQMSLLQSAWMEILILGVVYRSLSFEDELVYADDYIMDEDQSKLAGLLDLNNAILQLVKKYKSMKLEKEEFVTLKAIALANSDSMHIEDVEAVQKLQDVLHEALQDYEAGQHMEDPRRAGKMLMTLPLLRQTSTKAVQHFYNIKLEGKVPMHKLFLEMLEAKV
Outline: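 Exogenous NR-Gal4 chimera activity was assessed in HepG2 cells bearing transfected GAL4-UAS reporters. After 24 h dosing, total RNA underwent RT-PCR, fluorescent primer extension and HpaI digestion before capillary electrophoresis, with gain of signal scored against DMSO.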

[17] = ATG_M_32_TRANS: Attagene TRANS-FACTORIAL HepG2 Assay for M32 Transcription Factor (Internal Marker) (AID 2282984; active = hit-call score of the fitted dose curve at least 0.9, where 1 is the maximum); settings: HepG2 Attagene TRANS M32 internal marker reporter
Outline: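 Read-out: fluorescent reporter cDNA fragments resolved by capillary electrophoresis after RT-PCR of total RNA. Transfected HepG2 cells were exposed to chemical for 24 h. Activity scored in the positive direction relative to DMSO.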

CC(C=O)Cc1ccc2c(c1)OCO2 (stereo not given)
outcome [1]: inactive | outcome [2]: inactive | outcome [3]: inactive | outcome [4]: inactive | outcome [5]: inactive | outcome [6]: inactive | outcome [7]: inactive | outcome [8]: inactive | outcome [9]: inactive | outcome [10]: inactive | outcome [11]: inactive | outcome [12]: inactive

CCCCCCCCCCCCBr
outcome [1]: inactive | outcome [2]: inactive | outcome [13]: inactive | outcome [14]: inactive | outcome [5]: inactive | outcome [6]: inactive | outcome [8]: inactive | outcome [9]: inactive | outcome [15]: inactive | outcome [10]: inactive | outcome [11]: inactive | AC50 [12]: 55.7 µM (active)

OCCN(CCO)CCO
outcome [1]: inactive | outcome [2]: inactive | outcome [4]: inactive | outcome [9]: inactive | outcome [15]: inactive | outcome [10]: inactive | outcome [12]: inactive

CCCCC(CC)COC(=O)Cl (stereo not given)
outcome [1]: inactive | outcome [2]: inactive | outcome [16]: inactive | outcome [5]: inactive | outcome [17]: inactive | outcome [7]: inactive | outcome [8]: inactive | outcome [9]: inactive | outcome [10]: inactive | outcome [11]: inactive | outcome [12]: inactive

O=NN1CCCCCC1
outcome [1]: inactive | outcome [2]: inactive | outcome [13]: inactive | outcome [3]: inactive | outcome [14]: inactive | outcome [5]: inactive | outcome [6]: inactive | outcome [17]: inactive | outcome [8]: inactive | outcome [9]: inactive | outcome [15]: inactive | outcome [10]: inactive | outcome [11]: inactive

Cc1cc(Cl)ccc1OCCCC(=O)O
outcome [1]: inactive | outcome [2]: inactive | outcome [13]: inactive | outcome [4]: inactive | outcome [17]: inactive | outcome [8]: inactive | outcome [9]: inactive | outcome [15]: inactive | outcome [10]: inactive | outcome [12]: inactive

C[CH2][Hg][S]c1ccccc1C(=O)O
AC50 [1]: 2.7 µM (active) | outcome [16]: inactive | outcome [13]: inactive | outcome [4]: inactive | outcome [14]: inactive | outcome [5]: inactive | outcome [6]: inactive | AC50 [8]: 3.89 µM (active) | outcome [9]: inactive | AC50 [15]: 1.58 µM (active) | outcome [10]: inactive | AC50 [12]: 0.3 µM (active)

CCOP(=S)(OCC)SCS(=O)(=O)C(C)(C)C
outcome [1]: inactive | outcome [2]: inactive | outcome [13]: inactive | outcome [3]: inactive | AC50 [4]: 34.1 µM (active) | AC50 [14]: 53.5 µM (active) | outcome [6]: inactive | outcome [8]: inactive | outcome [9]: inactive | outcome [15]: inactive | outcome [10]: inactive | outcome [11]: inactive | outcome [12]: inactive

BrCCCCBr
outcome [1]: inactive | outcome [2]: inactive | outcome [13]: inactive | outcome [4]: inactive | outcome [14]: inactive | outcome [5]: inactive | outcome [6]: inactive | outcome [17]: inactive | outcome [8]: inactive | outcome [9]: inactive | outcome [15]: inactive | outcome [10]: inactive | outcome [11]: inactive

O=C/C(Cl)=C(/Cl)C(=O)O
outcome [1]: inactive | outcome [16]: inactive | outcome [4]: inactive | outcome [14]: inactive | outcome [5]: inactive | outcome [6]: inactive | outcome [17]: inactive | outcome [7]: inactive | outcome [8]: inactive | outcome [9]: inactive | outcome [10]: inactive | AC50 [11]: 35.2 µM (active)
